# Bioassay records from PubChem.
# SMN2 splice up – SMN2 splice variant enhancement | HEK293 SMN2-luciferase splicing reporter, luminescence, 30-36 h | Potency, µM (top dose mostly 46.1 µM), without a hit: at the highest dose activity change, positive = activation, hits mostly activators | 2.8% of 210,000 active | AID 1458; note: % of control where 0% means no effect; nearly all actives have a fitted effect of over 55% in size
#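 qHTS luciferase splicing reporter: luminescence rises when SMN2 exon 7 is included in transfected HEK293 cells. Compound exposure lasted 30-36 h at 37C, with 4.5 mM final sodium butyrate as control, followed by a ONE-Glo read.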
# ELG1 genotoxic – induces genotoxicity in HEK293T cells with luciferase-tagged ELG1. HEK293T ELG1-luciferase reporter, luminescence, 16 h. Potency, µM (doses to about 46 µM), without a hit: top-dose activity change, positive = activation, hits mostly activators. 1.3% of 330,000 active. AID 504466; note: % of control where 0% means no effect; nearly all actives have a fitted effect of over 60% in size
#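 Genotoxicity was scored as increased ELG1-luciferase reporter signal, measured by ONE-Glo luminescence (30 min, room temperature). Compound or vehicle exposure of the HEK293T reporter cells lasted 16 hr at 37°C.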
# KinaseGlo FLuc – Kinase-Glo luciferase inhibition (counter-screen). Q27757. Kinase-Glo luciferase, ATP luminescence, 8 min. Potency, µM (top dose mostly 38.3 µM), for inactives: at the highest dose activity change, negative = inhibition, actives largely listed as inhibitors. 0.28% of 200,000 active. AID 1379; note: % is set by controls: 0 for no effect and ±100 for the full control effect; nearly all actives have a fitted effect of over 60% in size
#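 Light output from Kinase-Glo luciferase with luciferin and 10 uM ATP in 50 mM imidazole pH 7.2, KCl, MgCl2, Tween 20, BSA; compound pin-delivered, 8-min ambient incubation, then luminescence read.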
# NPC1 promoter act – activators of NPC1 promoter | Potency, µM (series often up to 9.22 µM), for inactives: at the highest dose activation, usual class: activators | 2.4% of 320,000 active | Huh7 NPC1 promoter luciferase reporter, 24 h; note: % of control where 0% means no effect; nearly all actives have a fitted effect of over 60% in size
#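 Cells: Huh7 expressing luciferase under the NPC1 promoter, 1500/well. Seeded 2 h, compound added, incubated 24 h at 37 °C. Luciferase reagent, 10 min ambient, then luminescence.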
# Rab9 promoter act – Rab9 promoter activation. Huh7 Rab9 promoter-luciferase reporter, luminescence, 24 h. Potency, µM (series often up to 9.22 µM), inactives show at the top dose activation, negative = inhibition, hits mostly activators. 2.8% of 320,000 active. AID 485297; note: % of control where 0% means no effect; nearly all actives have a fitted effect of over 60% in size
#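 Stable Rab9-luc Huh7, 1500 cells/well, 2 h settle; cmpd in DMSO, 24 h, 37 °C/5% CO2; luciferase reagent 10 min RT; luminescence.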
# FLuc modulator – firefly luciferase modulation, counter-screen for miR-21 project | purified FLuc, Km substrates, luminescence inhibition | Potency, µM (highest dose often 57.5 µM), for inactives: at the top dose activity change, negative = inhibition, usual class: inhibitors | 6.9% of 360,000 active | AID 588342 | P08659;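 note: plate controls were vehicle for no effect and reference inhibitor for full effect; nearly all actives have a fitted effect of over 55% in size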
# Target sequence (P08659 whole entry, looked up): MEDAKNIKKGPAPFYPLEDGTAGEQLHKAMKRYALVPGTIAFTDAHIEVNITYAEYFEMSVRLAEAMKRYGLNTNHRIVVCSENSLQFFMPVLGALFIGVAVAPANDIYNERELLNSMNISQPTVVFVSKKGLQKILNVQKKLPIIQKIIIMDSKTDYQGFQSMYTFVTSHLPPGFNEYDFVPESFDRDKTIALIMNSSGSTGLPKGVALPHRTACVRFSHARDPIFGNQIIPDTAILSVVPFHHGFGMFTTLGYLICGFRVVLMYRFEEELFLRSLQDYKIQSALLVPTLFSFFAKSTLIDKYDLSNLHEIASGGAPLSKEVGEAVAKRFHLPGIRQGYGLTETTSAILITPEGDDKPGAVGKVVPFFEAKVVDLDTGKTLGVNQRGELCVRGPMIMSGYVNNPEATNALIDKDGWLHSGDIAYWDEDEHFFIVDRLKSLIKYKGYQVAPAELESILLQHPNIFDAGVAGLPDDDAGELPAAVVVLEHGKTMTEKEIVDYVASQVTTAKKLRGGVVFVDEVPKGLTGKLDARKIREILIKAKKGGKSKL
#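 Purified P. pyralis luciferase (10nM final) with 10uM D-luciferin and 10uM ATP (Km levels) in 50mM Tris acetate pH 7.5, 10mM Mg acetate, 0.01% Tween-20, 0.05% BSA; qHTS 6-point titration, ~60 µM downward; luminescence read.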
# Starred values were filed as active, the others as inactive; ? = inconclusive; / = no result shown; [ ] = dose if it differs, or a comment. A selection: hits, their analogues and other compounds. The true share with any hit is near 7.4%. Calls come from the whole dose curve; as a rule, active = well fitted curve in the direction sought with a large enough effect; inconclusive = small, poorly fitted or top-dose-only effect, or another doubt; inactive = no such curve, though single readings can be large; an effect the other way counts as inactive or inconclusive. Potency is the fitted concentration of half-maximal effect.
SMILES,SMN2 splice up,ELG1 genotoxic,KinaseGlo FLuc,NPC1 promoter act,Rab9 promoter act,FLuc modulator
CCCOc1ccc(-c2csc3nc[nH]c(=O)c23)cc1,/,?,/,3.2µM*,1.6µM*,?
COc1ccc(-c2[nH]c(-c3ccccc3)nc2SCC(=O)NC2CCCC2)cc1,-6%,1%,0%,0%,-5%,-4%
COc1cccc(C(=O)Nc2ccc(Cl)c(C(F)(F)F)c2)c1,-5%,1%,4%,2%,?,21µM*
CCCn1c(-c2ccc(F)cc2)nc2c(NC3CC4CCC(C3)N4C)nc(C)nc21 (stereo not drawn),-5%,/,-1%,/,/,/
Cc1cc(C)cc(NC(=O)CSc2ncc(S(=O)(=O)c3ccccc3)c(=O)[nH]2)c1,-4%,1%,4%,1%,-4%,-6%
COc1ccc(C(=O)c2cc3c(cc2[N+](=O)[O-])OCCO3)cc1,/,4%,1%,-1%,1%,-1%
CCOc1ccccc1NC(=O)CSc1nc2ccccc2c2nc(CCn3cncc3C)nn12,/,/,/,/,/,-4%
CC(=O)Oc1c(-c2ccc(Br)o2)oc2ccccc2c1=O,/,-10%,/,-4%,-3%,1%
CC(=O)NS(=O)(=O)c1ccc(NC(=O)c2cc(-c3cccs3)nc3ccccc23)cc1,0%,0%,1%,0%,0%,?
O=C(O)c1ccc(NC(=S)NC(=O)c2ccc(-c3ccc(Br)cc3)o2)cc1,/,7%,/,1%,2%,-5%
Fc1ccc2nc(Nc3nc4cc5c(cc4s3)OCO5)sc2c1,11µM*,13µM*,-3%,2.5µM*,2µM*,6µM*
Cc1cc(NC(=O)NCc2ccccc2)c(=O)n(Cc2ccccc2F)c1,/,14%,/,11%,20%,5.4µM*
O=C(NCCC1=CCCCC1)C1CCN(S(=O)(=O)c2ccc(Br)s2)CC1,-2%,-2%,3%,-4%,-6%,1%
Cc1cccc(-c2nc3cc([N+](=O)[O-])ccc3o2)c1,16µM*,16µM*,-29%,3.5µM*,1.6µM*,1.7µM*
CC(=O)OC1CC[C@]2(C)C(CC(OC(C)=O)[C@@]3(C)C4=CC(=O)OC(c5ccoc5)[C@]4(C)CCC23)C1(C)C (stereo partly drawn),-59%,/,-2%,/,/,/
Cc1ccsc1-c1ccnc(-n2cccc2)n1,-13%,0%,-7%,4%,12%,?
COC(=O)c1ccc(Cn2cnc3nc4c(cc3c2=O)CCCC4)cc1,/,/,/,/,/,5%
CCOC(CNC(=O)c1ccc2nc(N3CCC(C)CC3)sc2c1)OCC,-52%,?,-5%,?,?,17µM*
CCCCN=CC1=C(O)C(C(=O)OC)C(C)(C)CC1=O (stereo not drawn),6%,-1%,3%,1%,-2%,4%
Cc1ccc(C(=O)Nc2nnn(C)n2)cc1,?,?,-6%,29%,?,17µM*
Cn1ccnc1SCC(=O)c1cccc(C(F)(F)F)c1,/,?,/,2.8µM*,4µM*,17µM*
CCCCNc1c(-c2ccc(-c3cccc(Cl)c3)cc2)nc2ccccn12,/,-1%,/,?,4µM*,11µM*
COc1ccc(OCC(=O)Nc2nc3ccccc3[nH]2)cc1,18%,21µM*,-6%,?,?,4.8µM*
CC1(C)CC2CC(C)(CN2C(=O)COC(=O)c2ccccc2C(F)(F)F)C1 (stereo not drawn),/,0%,/,0%,1%,3%
CCCC(=O)Nc1sc2c(c1C#N)CCCCC2,11µM*,?,2%,3.2µM*,2.8µM*,9.5µM*
COc1ccc(CNC(=O)C2COc3ccccc3O2)cc1 (stereo not drawn),13µM*,14%,4%,?,?,?
O=C(O)c1c2c(nc3ccccc13)/C(=C/c1ccc(OC(F)F)cc1)CCC2,/,?,/,?,?,12µM*
CC1(C)C(=O)N(CCN2CCC(C(=O)c3ccc(F)cc3)CC2)c2ccccc21,-27%,-27%,-3%,-13%[46.1 µM],-27%[46.1 µM],1%
O=C(NCCCCN1CCCC1)c1ccc(-n2c(=O)c(=O)[nH]c3ccccc32)cc1,/,/,-1%,/,/,/
O=[N+]([O-])c1cccc(-c2nc(-c3ccccc3)no2)c1,/,?,-11%,6.3µM*,4µM*,1.3µM*
